This is a sample that favours compounds with a hit; in the whole collection about 3.6% have one here.
Anthrax LF inh2 – Bacillus anthracis LF protease inhibitors, primary screen, biochemical, multiplex microsphere, MLPCN library; multiplex microsphere protease cleavage assay; inhibition, % at 10 µM; actives 0.12% (n = 360,000); AID 588501, 2011; further: plate controls were buffer without enzyme for full effect and enzyme alone for no effect
BoNT-F LC inh – BoNT/F light chain protease inhibitors, primary screen, biochemical, flow cytometry, MLPCN library | Botulinum neurotoxin type F light chain protease (Clostridium botulinum) | actives 0.22% (n = 360,000) | Multiplex microsphere protease cleavage assay | AID 588497, 2011 | inhibition, % at 10 µM; in the data active means inhibition above about 35%, passing the limit was not always enough; inconclusive means no clear call, values can overlap the other calls; further: plate controls were buffer without enzyme for full effect and enzyme alone for no effect
MazF activator – activators of E. coli MazEF toxin-antitoxin RNase, primary screen, biochemical, fluorescence, uHTS; activation, % at 20 µM; FAM/BHQ RNA-DNA oligo cleavage fluorescence, 5 h; actives 0.32% (n = 350,000); AID 504720, 2011; in the data active means activation above about 50%
Autofluor counter – compound fluorescence in toxin protease inhibitor counterscreen. compound autofluorescence counterscreen, microsphere flow cytometry; hits give high values. fluorescence intensity (no concentration beside the values). actives 3.1% (n = 360,000); in the data active means fluorescence intensity above about 16000; inconclusive means no clear call, values can overlap the other calls
BoNT A protease – BoNT/A light chain protease inhibitors, primary screen, biochemical, flow cytometry, MLPCN library; multiplex microsphere protease substrate cleavage; inhibition, % at 10 µM; actives 0.17% (n = 360,000); Botulinum neurotoxin type A light chain protease (Clostridium botulinum A str. ATCC 3502); AID 588499, 2011; further: plate controls were buffer without enzyme for full effect and enzyme alone for no effect
Numbers without * were called inactive; ? = inconclusive; / = no result shown; + = active, no number. Unless noted, no stated cut-off is given here; in the data, active means inhibition above about 30%; inconclusive means no clear call, values can overlap the other calls; inactive means below that.

SMILES	Anthrax LF inh2	BoNT-F LC inh	MazF activator	Autofluor counter	BoNT A protease
CCn1c(=O)cc(OCC(=O)Nc2ccc3c(c2)OCCO3)c2ccccc21	-5	1	6	19914*	1
CC(C)n1c(NCc2cc(Cl)ccc2O)nc2ccccc21	-7	-19	5	6473	-1
Cn1c(Cl)nc2c1c(=O)n(Cc1cccc(Br)c1)c(=O)n2C	0	-1	2	20509*	0
COc1ccc(N2C(=O)CC(Nc3ccc(C)cc3)C2=O)cc1 (centres undefined)	-5	1	-7	21164*	?
CCn1nnc(NC(=O)COc2cc(C)ccc2C(C)C)n1	-2	-4	-2	20175*	-2
O=c1[nH]c(-c2ccc(F)cc2)nc2c1sc(=S)n2-c1ccccc1	0	-8	-4	2682	-1
CN(C(=O)CSc1nnc(-c2cccnc2)o1)C1CCCCC1	-6	-5	1	4243	0
CCN(CC)c1ncnc2c1ncn2[C@H]1CN(Cc2ccc(-c3ccccc3)cc2)C[C@@H](CO)O1	0	2	/	3660	0
O=C(CCNC(=O)N1CCn2c1nc1ccccc12)NCc1ccccc1	0	-3	-1	5054	1
CCc1ccc(CNc2ccc3c(c2)ncn3C)cc1	-3	1	-5	21662*	4
COc1ccccc1C1C(C#N)=C(N)Oc2cc(C)n(Cc3ccccn3)c(=O)c21 (centres undefined)	-14	?	-7	?	?
O=C(NCCn1ccc2ccccc21)C1CCCCC1	-1	-5	15	5958	1
CCn1cc(C(=O)N[C@@H](C)C(=O)NCCCn2ccnc2)c(=O)c2cc3c(cc21)OCO3	0	2	9	5136	1
CCn1cc(C(=O)OC(C)C(=O)Nc2c(C)n(C)n(-c3ccccc3)c2=O)c(=O)c2ccc(C)nc21 (centres undefined)	1	-2	9	2084	0
COc1cccc(-n2c(SC)nnc2-c2cnccn2)c1	-9	6	1	20539*	6
CN(C)/C(CN1CCN(C=O)CC1)=C1\N=C(c2ccccc2)OC1=O	2	1	4	23334*	1
Cc1ccccc1NC(=O)N1CCCC(c2nc(-c3ccc(F)cc3)no2)C1 (centres undefined)	-4	-5	3	9980	-1
CCN1C(=O)NC(=O)/C(=C\c2cn(CC(=O)N3CCCCC3C)c3ccccc23)C1=O (centres undefined)	-2	-15	+	?	-5
C=CCOC(=O)c1sc(NC(=O)c2ccco2)nc1C	0	3	-13	19408*	3
COc1ccc(C(=O)NCC(=O)O)cc1	-4	-8	5	17003*	-2
O=C(Nc1ccc(S(=O)(=O)N2CCCC2)cc1)c1cnccn1	0	0	-1	2472	0
COc1ccc2c(C)cc(SC3CCOC3=O)nc2c1 (centres undefined)	-3	-16	7	2298	-2
COc1ccccc1/C=C/C(=O)Nc1ccc(S(=O)(=O)Nc2cc(C)on2)cc1	0	-2	2	4423	-2
COc1ccc(N2C(=O)NC(NC(=O)c3ccncc3)(C(F)(F)F)C2=O)cc1 (centres undefined)	3	2	1	22275*	1
CC(C(=O)Nc1ccc(C(=O)O)cc1)N1C(=O)c2ccccc2C1=O (centres undefined)	-2	-2	3	20892*	0
SMILES	Anthrax LF inh2	BoNT-F LC inh	MazF activator	Autofluor counter	BoNT A protease
CCCOc1ccc(CSc2nc3ccccc3[nH]2)cc1	-5	3	-9	22003*	?
Cc1c(Br)cccc1NC(=O)C1(C)CCN1Cc1ccc(OC(C)C)cc1 (centres undefined)	0	-16	/	3811	0
CCCSc1nc(O)c(CC)c(=O)n1C(C)CC (centres undefined)	-9	11	-1	19471*	?
COc1ccc(C2(C(=O)Nc3nncs3)CCCC2)cc1	-2	1	-3	22722*	1
COc1ccc2nc3ccccc3nc2c1NC(=O)c1ccc(Cl)cc1Cl	-4	-5	+	5745	-4
O=C1CSC(=Nc2cc(Cl)ccc2Cl)N1	2	2	-2	22505*	4
NC(c1csc(Nc2nccc(C(F)(F)F)n2)n1)C1CCCCC1 (centres undefined)	-4	-11	/	3721	0
O=C(Nc1ccn(CCCNCc2ccc3c(c2)OCO3)c(=O)n1)OCc1ccccc1	-2	0	7	4199	0
Cc1cccn2c(=O)c(/C=N/O)c(N3CCCC3)nc12	-1	-3	4	16881*	?
Cc1cccc(OCc2nnc(SCC(=O)N3CCCC3)n2C)c1	0	4	2	16407*	0
COc1ccc(CNC(=O)CN2C(=O)CCSc3ccc(S(=O)(=O)N4CCCC4)cc32)cc1	1	1	-5	5824	0
O=C(NCc1ccccc1)C1C2C=CC3(CN(Cc4cccnc4)C(=O)C13)O2 (centres undefined)	-2	1	0	19359*	2
C=CCNc1nc(C(=O)OC(C)C(=O)c2ccc(C)cc2)cs1 (centres undefined)	/	/	0	/	/
CC1(C)CC(=O)C(C=NCC2CCCO2)=C(O)C1 (centres undefined)	-2	-5	-1	25274*	-3
COc1ccccc1-c1cc(C(=O)NCCN2CCOCC2)no1	-1	3	2	11229	0
CC1(c2ccc(NC(=O)c3ccccc3F)cc2)CC1(Cl)Cl (centres undefined)	-10	-7	7	3433	-7
COC(=O)[C@H](CC(C)C)NC(=O)NC1CCCCC1C (some centres undefined)	-17	6	-4	17745*	4
O=C(N/N=C\c1ccc(F)cc1)c1cc(OCC(F)(F)F)ccc1OCC(F)(F)F	-8	-4	-1	4600	-1
Cc1cc(C(=O)COC(=O)CNS(=O)(=O)c2ccc3ccccc3c2)c(C)n1-c1ccccc1	-2	-3	2	2087	0
COc1cc(Sc2ccc(C)cc2)c(OC)cc1N	-9	-48	8	2436	22
O=C(COc1ccc(Br)cc1)Nc1ccccc1N1CCCC1	1	-3	-7	2471	0
C[C@@H]1O[C@H](C2CCCC2)Cc2[nH]c(=S)[nH]c(=O)c21	0	0	/	5836	0
COc1cccc(-c2nnc3sc(-c4ccccn4)nn23)c1	2	-6	1	2173	0
